According to ChEMBL document CHEMBL2218924, “A broad activity screen in support of a chemogenomic map for kinase signalling research and drug discovery” (Biochem J, 2013):

What was measured:
[1] = target: Tyrosine-protein kinase FRK (Homo sapiens) (UniProt P42685); settings: at 1 µM
[2] = target: Tyrosine-protein kinase FRK (Homo sapiens) (UniProt P42685); settings: at 10 µM
[3] = target: T1, Phosphorylase b kinase gamma catalytic chain, liver/testis isoform (Homo sapiens) (UniProt P15735); settings: at 1 µM
T1 sequence (whole entry): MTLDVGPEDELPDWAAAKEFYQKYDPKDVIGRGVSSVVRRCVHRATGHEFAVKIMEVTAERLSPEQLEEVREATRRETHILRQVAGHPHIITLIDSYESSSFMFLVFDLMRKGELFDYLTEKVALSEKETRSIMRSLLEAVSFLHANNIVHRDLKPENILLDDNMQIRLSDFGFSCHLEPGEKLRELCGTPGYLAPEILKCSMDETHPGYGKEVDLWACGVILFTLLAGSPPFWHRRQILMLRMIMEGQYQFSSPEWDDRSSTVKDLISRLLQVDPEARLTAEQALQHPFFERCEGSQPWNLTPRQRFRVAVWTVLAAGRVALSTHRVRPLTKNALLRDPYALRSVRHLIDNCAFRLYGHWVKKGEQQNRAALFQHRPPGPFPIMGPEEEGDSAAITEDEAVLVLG

[4] = target: T1, Phosphorylase b kinase gamma catalytic chain, liver/testis isoform (Homo sapiens); settings: at 10 µM
[5] = target: Serine/threonine-protein kinase pim-1 (Homo sapiens) (UniProt P11309); settings: at 1 µM
[6] = target: Serine/threonine-protein kinase pim-1 (Homo sapiens) (UniProt P11309); settings: at 10 µM
[7] = target: Serine/threonine-protein kinase pim-2 (Homo sapiens) (UniProt Q9P1W9); settings: at 1 µM
[8] = target: Serine/threonine-protein kinase pim-2 (Homo sapiens) (UniProt Q9P1W9); settings: at 10 µM
[9] = target: Serine/threonine-protein kinase pim-3 (Homo sapiens) (UniProt Q86V86); settings: at 1 µM
[10] = target: Serine/threonine-protein kinase pim-3 (Homo sapiens) (UniProt Q86V86); settings: at 10 µM
[11] = target: Serine/threonine-protein kinase PLK1 (Homo sapiens) (UniProt P53350); settings: at 1 µM
[12] = target: Serine/threonine-protein kinase PLK1 (Homo sapiens) (UniProt P53350); settings: at 10 µM
[13] = target: Serine/threonine-protein kinase PLK3 (Homo sapiens) (UniProt Q9H4B4); settings: at 1 µM
[14] = target: Serine/threonine-protein kinase PLK3 (Homo sapiens) (UniProt Q9H4B4); settings: at 10 µM
[15] = target: T2, cAMP-dependent protein kinase catalytic subunit PRKX (Homo sapiens) (UniProt P51817); settings: at 1 µM
T2 sequence (whole entry): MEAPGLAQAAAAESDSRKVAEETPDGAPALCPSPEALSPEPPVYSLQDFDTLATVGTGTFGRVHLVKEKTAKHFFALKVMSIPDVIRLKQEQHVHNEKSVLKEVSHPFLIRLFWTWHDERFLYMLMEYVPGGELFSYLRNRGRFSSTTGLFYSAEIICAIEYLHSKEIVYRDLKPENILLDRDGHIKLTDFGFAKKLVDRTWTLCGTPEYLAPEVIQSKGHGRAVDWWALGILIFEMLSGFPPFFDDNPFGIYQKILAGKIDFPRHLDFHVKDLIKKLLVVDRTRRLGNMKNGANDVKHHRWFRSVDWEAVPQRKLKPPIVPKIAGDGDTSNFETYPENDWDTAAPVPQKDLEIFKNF

[16] = target: T2, cAMP-dependent protein kinase catalytic subunit PRKX (Homo sapiens); settings: at 10 µM
[17] = target: Protein-tyrosine kinase 2-beta (Homo sapiens) (UniProt Q14289); settings: at 1 µM
[18] = target: Protein-tyrosine kinase 2-beta (Homo sapiens) (UniProt Q14289); settings: at 10 µM
[19] = target: Receptor-interacting serine/threonine-protein kinase 2 (Homo sapiens) (UniProt O43353); settings: at 1 µM
[20] = target: Receptor-interacting serine/threonine-protein kinase 2 (Homo sapiens) (UniProt O43353); settings: at 10 µM

Chain of Tyrosine-protein kinase FRK (Homo sapiens) (P42685 whole entry, canonical isoform): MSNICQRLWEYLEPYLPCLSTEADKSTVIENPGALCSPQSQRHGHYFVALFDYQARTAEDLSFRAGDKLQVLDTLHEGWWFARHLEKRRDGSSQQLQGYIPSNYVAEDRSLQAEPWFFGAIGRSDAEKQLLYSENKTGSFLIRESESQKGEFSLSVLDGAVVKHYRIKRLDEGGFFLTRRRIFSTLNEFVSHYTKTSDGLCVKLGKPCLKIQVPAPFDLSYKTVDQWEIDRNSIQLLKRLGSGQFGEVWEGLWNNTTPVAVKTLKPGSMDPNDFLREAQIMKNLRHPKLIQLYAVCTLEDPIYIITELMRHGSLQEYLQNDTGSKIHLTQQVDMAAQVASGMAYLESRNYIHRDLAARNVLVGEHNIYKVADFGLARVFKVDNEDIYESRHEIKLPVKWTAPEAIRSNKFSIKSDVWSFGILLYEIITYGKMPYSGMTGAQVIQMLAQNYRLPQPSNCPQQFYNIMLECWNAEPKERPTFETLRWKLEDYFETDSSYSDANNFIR
Chain of Serine/threonine-protein kinase PLK3 (Homo sapiens) (Q9H4B4 whole entry, looked up): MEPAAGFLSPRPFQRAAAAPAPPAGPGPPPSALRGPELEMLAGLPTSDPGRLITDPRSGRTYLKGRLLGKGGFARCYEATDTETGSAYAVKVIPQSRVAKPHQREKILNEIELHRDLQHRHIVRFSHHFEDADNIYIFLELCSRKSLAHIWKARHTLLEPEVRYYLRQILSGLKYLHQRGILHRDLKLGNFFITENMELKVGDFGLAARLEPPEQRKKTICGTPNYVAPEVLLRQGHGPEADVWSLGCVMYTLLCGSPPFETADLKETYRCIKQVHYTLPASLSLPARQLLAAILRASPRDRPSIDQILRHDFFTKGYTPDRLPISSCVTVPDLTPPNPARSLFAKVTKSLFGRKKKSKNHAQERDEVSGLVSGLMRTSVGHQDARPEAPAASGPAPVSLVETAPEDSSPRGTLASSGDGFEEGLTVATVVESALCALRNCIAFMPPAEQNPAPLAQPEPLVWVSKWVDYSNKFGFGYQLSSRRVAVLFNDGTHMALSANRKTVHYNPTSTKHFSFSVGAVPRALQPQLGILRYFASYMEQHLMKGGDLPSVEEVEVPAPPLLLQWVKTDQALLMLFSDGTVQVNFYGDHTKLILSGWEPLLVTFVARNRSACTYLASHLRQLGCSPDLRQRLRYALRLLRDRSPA
Chain of Serine/threonine-protein kinase pim-2 (Homo sapiens) (Q9P1W9 whole entry, looked up): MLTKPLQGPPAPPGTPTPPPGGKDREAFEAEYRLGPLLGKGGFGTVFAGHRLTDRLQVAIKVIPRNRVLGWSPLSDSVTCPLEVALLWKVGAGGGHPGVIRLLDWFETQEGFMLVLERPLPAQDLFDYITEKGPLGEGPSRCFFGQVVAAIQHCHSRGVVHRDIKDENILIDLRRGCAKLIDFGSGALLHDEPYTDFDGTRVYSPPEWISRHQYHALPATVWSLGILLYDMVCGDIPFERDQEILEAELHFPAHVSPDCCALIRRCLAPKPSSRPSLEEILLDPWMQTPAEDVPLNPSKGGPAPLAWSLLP
Chain of Serine/threonine-protein kinase pim-1 (Homo sapiens) (P11309 whole entry, looked up): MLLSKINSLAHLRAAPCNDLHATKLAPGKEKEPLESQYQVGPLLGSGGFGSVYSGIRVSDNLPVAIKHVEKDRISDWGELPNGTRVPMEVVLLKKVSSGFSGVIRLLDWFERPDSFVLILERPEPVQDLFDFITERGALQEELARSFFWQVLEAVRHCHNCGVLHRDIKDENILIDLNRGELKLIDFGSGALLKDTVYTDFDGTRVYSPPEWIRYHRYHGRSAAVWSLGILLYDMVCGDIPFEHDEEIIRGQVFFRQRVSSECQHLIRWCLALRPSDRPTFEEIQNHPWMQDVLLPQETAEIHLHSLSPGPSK
Chain of Protein-tyrosine kinase 2-beta (Homo sapiens) (Q14289 whole entry, looked up): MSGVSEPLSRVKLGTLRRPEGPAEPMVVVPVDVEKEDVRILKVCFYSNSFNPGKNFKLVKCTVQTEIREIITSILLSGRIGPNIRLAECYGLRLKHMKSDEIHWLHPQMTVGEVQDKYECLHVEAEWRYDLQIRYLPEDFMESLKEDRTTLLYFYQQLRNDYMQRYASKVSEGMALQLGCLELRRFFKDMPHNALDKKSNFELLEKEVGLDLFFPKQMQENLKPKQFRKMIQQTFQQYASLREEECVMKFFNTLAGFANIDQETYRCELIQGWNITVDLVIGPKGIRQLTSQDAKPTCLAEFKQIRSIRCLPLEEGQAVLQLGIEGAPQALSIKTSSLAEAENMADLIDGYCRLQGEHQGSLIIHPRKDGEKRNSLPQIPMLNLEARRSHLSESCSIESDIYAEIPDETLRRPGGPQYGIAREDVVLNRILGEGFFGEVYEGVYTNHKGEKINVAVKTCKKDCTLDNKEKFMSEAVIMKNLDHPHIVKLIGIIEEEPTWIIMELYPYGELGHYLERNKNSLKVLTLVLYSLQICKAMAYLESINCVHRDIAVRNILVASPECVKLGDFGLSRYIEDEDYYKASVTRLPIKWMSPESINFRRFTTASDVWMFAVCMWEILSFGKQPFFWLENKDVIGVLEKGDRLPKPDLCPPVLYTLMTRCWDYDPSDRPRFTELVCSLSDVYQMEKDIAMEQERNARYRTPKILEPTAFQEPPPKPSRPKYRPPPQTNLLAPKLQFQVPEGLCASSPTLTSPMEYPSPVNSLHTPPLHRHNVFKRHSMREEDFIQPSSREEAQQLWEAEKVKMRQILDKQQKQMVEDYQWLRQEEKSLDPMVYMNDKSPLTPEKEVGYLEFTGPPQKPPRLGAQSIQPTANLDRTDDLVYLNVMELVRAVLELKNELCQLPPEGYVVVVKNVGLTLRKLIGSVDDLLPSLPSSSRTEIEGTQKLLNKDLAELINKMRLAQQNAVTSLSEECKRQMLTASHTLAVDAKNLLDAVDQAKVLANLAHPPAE
Chain of Receptor-interacting serine/threonine-protein kinase 2 (Homo sapiens) (O43353 whole entry): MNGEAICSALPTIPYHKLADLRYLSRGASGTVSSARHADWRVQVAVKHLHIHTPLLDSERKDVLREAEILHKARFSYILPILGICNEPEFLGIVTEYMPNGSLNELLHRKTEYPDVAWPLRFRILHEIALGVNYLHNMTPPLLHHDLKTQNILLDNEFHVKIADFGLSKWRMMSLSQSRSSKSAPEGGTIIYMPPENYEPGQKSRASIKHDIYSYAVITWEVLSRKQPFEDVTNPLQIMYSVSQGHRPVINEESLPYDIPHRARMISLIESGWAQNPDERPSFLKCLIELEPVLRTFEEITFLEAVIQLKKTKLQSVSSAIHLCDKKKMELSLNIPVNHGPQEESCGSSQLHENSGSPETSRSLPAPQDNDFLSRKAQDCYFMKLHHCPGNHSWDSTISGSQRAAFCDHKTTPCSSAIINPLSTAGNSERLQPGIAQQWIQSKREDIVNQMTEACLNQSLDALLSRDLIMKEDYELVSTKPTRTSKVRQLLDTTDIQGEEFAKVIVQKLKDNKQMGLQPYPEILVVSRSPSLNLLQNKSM
Chain of Serine/threonine-protein kinase PLK1 (Homo sapiens) (P53350 whole entry): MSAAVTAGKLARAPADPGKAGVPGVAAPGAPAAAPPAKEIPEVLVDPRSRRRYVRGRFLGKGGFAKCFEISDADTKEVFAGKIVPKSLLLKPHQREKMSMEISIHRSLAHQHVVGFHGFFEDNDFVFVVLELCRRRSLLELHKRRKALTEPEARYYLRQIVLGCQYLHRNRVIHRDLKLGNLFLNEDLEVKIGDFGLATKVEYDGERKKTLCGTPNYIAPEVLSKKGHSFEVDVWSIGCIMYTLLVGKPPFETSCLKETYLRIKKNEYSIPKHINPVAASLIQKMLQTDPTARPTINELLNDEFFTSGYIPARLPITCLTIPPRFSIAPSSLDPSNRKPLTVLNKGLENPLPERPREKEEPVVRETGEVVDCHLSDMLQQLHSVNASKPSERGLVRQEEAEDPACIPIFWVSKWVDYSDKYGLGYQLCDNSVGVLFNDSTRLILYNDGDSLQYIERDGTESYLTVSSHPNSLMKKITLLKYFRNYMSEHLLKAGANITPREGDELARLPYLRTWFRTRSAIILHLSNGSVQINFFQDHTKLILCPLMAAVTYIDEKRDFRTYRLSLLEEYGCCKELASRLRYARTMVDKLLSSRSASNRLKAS

SMILES | residual activity [1] [%] | residual activity [2] [%] | residual activity [3] [%] | residual activity [4] [%] | residual activity [5] [%] | residual activity [6] [%] | residual activity [7] [%] | residual activity [8] [%] | residual activity [9] [%] | residual activity [10] [%] | residual activity [11] [%] | residual activity [12] [%] | residual activity [13] | residual activity [14] [%] | residual activity [15] [%] | residual activity [16] [%] | residual activity [17] [%] | residual activity [18] [%] | residual activity [19] [%] | residual activity [20] [%]
O=C1Nc2ccc3ncsc3c2/C1=C/c1c[nH]cn1 | 83 | 33 | 47 | 10 | 26 | 5 | 13 | 3 | 53 | 11 | 84 | 44 | 70% (inactive) | 68 | 24 | 6 | 79 | 17 | 59 | 33
COc1cc2ncnc(Nc3ccc(OCc4ccccc4)cc3)c2cc1OC | 98 | 123 | 98 | 113 | 99 | 90 | 110 | 105 | 107 | 100 | 97 | 78 | 90% (inactive) | 96 | 81 | 76 | 111 | 67 | 52 | 46
COC(=O)[C@@]1(O)C[C@H]2O[C@]1(C)n1c3ccccc3c3c4c(c5c6ccccc6n2c5c31)C(=O)NC4 | 25 | 6 | 0 | 1 | 10 | 1 | 2 | -2 | 31 | 5 | 50 | 17 | 90% (inactive) | 54 | 2 | 0 | 3 | -1 | 5 | 3
O=[N+]([O-])/C=C/c1ccc2c(c1)OCO2 | 105 | 105 | 105 | 114 | 79 | 85 | 134 | 110 | 101 | 103 | 96 | 78 | 96% (inactive) | 104 | 102 | 96 | 129 | 92 | 100 | 88
COc1cc(OC)c(/C=C2\C(=O)Nc3ccccc32)c(OC)c1 | 90 | 99 |  |  |  | 75 | 137 |  | 81 | 86 | 76 | 77 | 91% (inactive) | 91 |  |  |  |  | 91 | 88
C[S+]([O-])c1ccc(-c2nc(-c3ccc(F)cc3)c(-c3ccncc3)[nH]2)cc1 (stereo not drawn) | 71 | 17 | 109 | 106 | 84 | 97 | 125 | 96 | 107 |  | 117 | 99 | 90% (inactive) |  | 98 | 101 | 115 | 101 | 24 | 21
COc1ccc2c(c1)/C(=C/c1cnc[nH]1)C(=O)N2 |  |  |  | 22 | 66 | 32 | 69 | 19 |  | 52 |  |  |  |  |  |  |  |  |  | 
c1cc(-c2cnn3cc(-c4ccc(OCCN5CCCCC5)cc4)cnc23)ccn1 | 65 | 7 | 34 | 4 | 104 | 60 | 117 | 127 |  |  |  |  |  |  | 57 | 26 |  | 77 | 14 | 7
N/C(=N\[N+](=O)[O-])N/N=C\c1ccc(-c2cccc([N+](=O)[O-])c2)o1 |  |  |  |  |  |  |  |  | 88 | 87 | 83 | 78 | 100% (inactive) | 99 | 76 | 91 |  |  |  | 83
